Compound activity (PubChem BioAssay)
BRCA1 expr act – activators of BRCA1 expression; MCF7-BRCA1-FFLuc reporter, luminescence, 48 h; response scale: scaled: vehicle 0%, 10 µM genistein 100%; AID 624202; Potency, µM (doses to about 46.1 µM), inactives show at the top dose activation, actives largely listed as activators; actives 1.1% (n = 380,000); also: potency is read from the fitted curve at half-maximal effect; nearly all actives have a fitted effect of over 80% in size
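Reporter cells (MCF7, BRCA1 promoter-firefly luciferase) received library compounds across a concentration series for 48 h. End-point luminescence was measured and concentration-effect curves derived after normalization.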
IL2 activator – IL-2 activation; actives 0.065% (n = 360,000); activation, % (series mostly up to about 46 µM); IL-2 activation reporter assay, cell-based qHTS; stimulated with anti-CD3/CD4/CD28 beads; in transgenic mouse T cells; AID 652025; in the data active = activation above about 50%; also: 0% is about no effect
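First, unstimulated transgenic mouse T cells were exposed to compound for 60 min. Next, anti-CD3/anti-CD4-coated beads with anti-CD28 were added. Finally, after 18 h at 37 degrees C, EGFP and DsRed were imaged.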
Apoferritin bind – binds horse apoferritin like a general anesthetic; actives 0.074% (n = 350,000); AID 485281; Potency, µM (highest dose often 77.5 µM), inactives show top-dose activity change, negative = displacement, actives largely listed as inhibitors; apoferritin/1-aminoanthracene competitive binding, fluorescence; also: potency is read from the fitted curve at half-maximal effect; % is scaled to controls: 0 for no effect and ±100 for the full control effect; nearly all actives have a fitted effect of over 20% in size
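Probe: 1-aminoanthracene (50% saturated, PBS). Protein: horse-spleen apoferritin, 10 uM. Incubation: 10 min, room temperature. Detection: 380 nm excitation, 535 nm emission. Analysis: normalized response, four-parameter Hill.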
a7 integrin act – activates integrin-mediated alleviation for muscular dystrophy; AID 624291; actives 0.064% (n = 350,000); alpha7betagal myoblasts, beta-gal FDG fluorescence, 48 h; Potency, µM (series often up to 38.3 µM), without a hit: top-dose activation, actives largely listed as activators;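 also: potency is read from the fitted curve at half-maximal effect; 100% = response of the positive control SU9516; nearly all actives have a fitted effect of over 60% in size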
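alpha7betagal+/- myoblasts (passage 13, 250/well) treated 48 h at 37C with compounds at 1:260 dilution of DMSO stock. Lysed, then beta-galactosidase activity read as FDG fluorescence (ex 480/em 540) after 30 min, with pre-read for autofluorescence.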
PKM2 activator – activators of human pyruvate kinase M2. P14618. purified PKM2, Kinase-Glo ATP luminescence, activation; response scale: 0% is enzyme alone, no compound. Potency, µM (series often up to 57.5 µM), for the others: top-dose activation, actives largely listed as activators. actives 0.34% (n = 260,000). AID 1631; also: potency is read from the fitted curve at half-maximal effect; % is scaled to controls: 0 for no effect and ±100 for the full control effect; nearly all actives have a fitted effect of over 55% in size
Target sequence (P14618 whole entry, looked up): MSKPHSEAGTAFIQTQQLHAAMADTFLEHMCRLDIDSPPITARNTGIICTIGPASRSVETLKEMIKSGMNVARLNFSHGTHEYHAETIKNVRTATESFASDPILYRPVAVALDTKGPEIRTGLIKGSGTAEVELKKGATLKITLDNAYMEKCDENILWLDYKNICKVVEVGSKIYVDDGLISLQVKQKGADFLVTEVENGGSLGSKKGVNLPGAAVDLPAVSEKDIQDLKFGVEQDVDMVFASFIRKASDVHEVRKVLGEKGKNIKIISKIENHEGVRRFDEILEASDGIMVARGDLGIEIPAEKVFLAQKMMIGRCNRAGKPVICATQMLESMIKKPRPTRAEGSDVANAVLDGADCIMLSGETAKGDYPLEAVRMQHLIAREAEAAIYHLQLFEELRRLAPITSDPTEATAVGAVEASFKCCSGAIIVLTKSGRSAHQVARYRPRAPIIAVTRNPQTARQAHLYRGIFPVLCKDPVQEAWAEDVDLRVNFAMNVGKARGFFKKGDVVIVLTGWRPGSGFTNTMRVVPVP
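ATP formation by purified human PK-M2, quantified via coupled luciferase luminescence after 1 h at room temperature with 0.1 mM ADP and 0.5 mM PEP final.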
* marks the source's active call; other numbers are inactive results; ? = inconclusive; . = no result shown. Hits are enriched below; roughly 1.3% of the tested compounds scored in any of these assays. Unless noted, calls follow the shape of the dose curve; as a rule, active = well fitted curve in the direction sought with a large enough effect; inconclusive = small, poorly fitted or top-dose-only effect, or another doubt; inactive = no such curve, though single readings can be large; an effect the other way counts as inactive or inconclusive.

SMILES | BRCA1 expr act | IL2 activator | Apoferritin bind | a7 integrin act | PKM2 activator
COc1ccc(N2C(=O)/C(=C/C=C/c3ccccc3[N+](=O)[O-])C(=O)NC2=S)cc1 | 8.5% | -0.5 | -16.9% | 8.3% | 20µM*
CS(=O)(=O)NNC(=O)Cn1nnc(-c2ccc(OCc3ccccc3Cl)cc2)n1 | 11.2µM* | 1.0 | . | -19.1% | .
O=c1[nH]c(O)c(/C=C2\C=Nc3ccc(OCc4ccccc4)cc32)c(=O)[nH]1 | -18.0% | 192.6* | -22.0% | -10.8% | -0.3%
O=C(Nc1cccc(C(=O)Nc2cc(C(=O)Nc3ccc([S+](=O)([O-])[O-])c4cc([S+](=O)([O-])[O-])cc(SOOO)c34)ccc2F)c1)Nc1cccc(C(=O)Nc2cc(C(=O)Nc3ccc([S+](=O)([O-])[O-])c4cc([S+](=O)([O-])[O-])cc([S+](=O)([O-])[O-])c34)ccc2F)c1 | . | . | 0.9% | . | .
CCC(=O)Nc1ccc(Cl)c(Cl)c1 | -10.7% | 0.2 | ? | . | .
Cc1cc(C(=O)CS(=O)(=O)c2ccc(F)cc2)cc(C)c1OC(=O)N(C)C | 3.98µM* | 1.1 | -19.5% | 3.9% | -14.2%
CC1=C2C(=O)C3C(CC=C4C[C@@H](O)CC[C@@]43C)[C@@H]2CC[C@]12O[C@@H]1C[C@H](C)CN[C@H]1C2C (stereo not given in full) | . | . | -9.3% | . | .
COc1ccc(N2C(=O)/C(=C/c3cccs3)C(=O)NC2=S)cc1 | -81.8% | -5.0 | -1.1% | -37.5% | 14.1µM*
CC(C)n1c(O)c(C2c3cc(Cl)ccc3Oc3[nH]c(=O)n(C(C)C)c(=O)c32)c(=O)[nH]c1=O (stereo not given) | -18.3% | -1.8 | -3.1% | -78.6% | 14.1µM*
COc1ccc(N2C(=O)/C(=C/c3ccc(N(C)C)o3)C(=O)NC2=S)cc1 | 11.2% | 5.1 | 0.4% | -1.8% | .
C=C1CCC(O)C/C1=C/C=C1\CCC[C@]2(C)[C@@H]([C@H](C)CCCC(C)C)CC[C@@H]12 (stereo not given in full) | . | . | -7.7% | . | .
